# Experimental data: PubChem BioAssay AID485313 (National Center for Advancing Translational Sciences (NCATS), 2010)
# Hit rate of the full screen: of about 320,000 compounds, about 7,600 (2.4%) were called active. Another 3% or so got no clear call; they are omitted. Calls follow the shape of the dose curve; as a rule, active = well fitted activation curve with a large enough effect; inconclusive = small, poorly fitted or top-dose-only effect; inactive = no such curve, though single readings can be large or run the other way. What follows is part of a selection rich in actives, with near analogues and random picks from the rest. Where a call stands in place of a potency, no number is given.
# Experiment: qHTS Assay for NPC1 Promoter Activators; also: nearly all actives have a fitted effect of over 60% in size;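 as to activation: reporter is driven by a mutant NPC1 promoter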
# Conditions: Huh7 NPC1 promoter luciferase reporter, 24 h; series mostly up to 9.22 µM
# Outline: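 Readout is luciferase luminescence, reflecting NPC1 promoter activation in stably transfected Huh7 cells after 24 h compound exposure at 37 °C in reduced-serum medium with 10% FBS.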
# Potency is read from the fitted curve at half-maximal effect.
row,SMILES,Potency
1,COc1ccccc1-n1cnc2cc(C(=O)NCC3CCCO3)ccc21 (configuration not stated),inactive
2,CC(=O)c1sc(NC(=O)CCCOc2ccccc2C)nc1C,inactive
3,CCOc1cccc(/C=C/c2ccc3ccccc3n2)c1OC(C)=O,631 nM (active)
4,Cc1c(NC(=O)c2cc(-c3ccc(Br)cc3)on2)c(=O)n(-c2ccccc2)n1C,inactive
5,Cc1ccc(C(=O)OCC(=O)NCc2cc(C)c(O)c(C)c2)cc1S(=O)(=O)N1CCCCC1,inactive
6,COc1ccc(CNC(=O)CN2C(=O)NC3(CCCc4sccc43)C2=O)cc1 (configuration not stated),inactive
7,Cc1cc(OCc2cc(C(=O)NCc3cc(C(C)C)no3)no2)cc(C)c1Cl,1410 nM (active)
8,CCOc1cccc(/C(O)=C2/C(=O)C(=O)N(CCOC)C2c2ccncc2)c1 (configuration not stated),inactive
9,O=C(CCN1c2ccccc2Sc2ccccc21)Nc1ccccc1,inactive
10,O=C(Nc1ccc([N+](=O)[O-])cc1)OCCc1ccccn1,3550 nM (active)
11,CC(NC(=O)CSc1nc2c(cc1C#N)CN(C)CC2)c1ccccc1 (configuration not stated),inactive
12,COc1ccc(-c2noc(CNC(=O)C(C)Oc3ccccc3)n2)cc1 (configuration not stated),inactive
13,CCN(C(=O)CSc1ncnc2sccc12)c1c(N)n(Cc2ccccc2)c(=O)[nH]c1=O,inactive
14,CN(C)S(=O)(=O)c1cccc(NC(=O)COc2ccc3ccccc3c2)c1,inactive
15,C[C@@H](NC(=O)c1nc[nH]c1C(=O)N1CCN(C(=O)OC(C)(C)C)CC1)c1ccccc1,inactive
16,CC(C)N(Cc1nnc(-c2ccccc2Br)o1)C(=O)c1cc(Cl)nc2ccccc12,inactive
17,O=C(O)Cc1sc(-c2ccccc2)nc1-c1cccs1,inactive
18,CCCn1c(N)c(C(=O)CSc2nnc3n2CCCCC3)c(=O)[nH]c1=O,inactive
19,Cc1nn(-c2ccc([N+](=O)[O-])cc2)c(N)c1-c1ccccc1,1580 nM (active)
20,CC(=O)Nc1ccc(NC(=O)COC(=O)c2ccccc2C(=O)c2ccccc2)cc1,inactive
21,O=C(COc1ccc2oc3c(c2c1)CCCC3)Nc1ccccn1,631 nM (active)
22,Cc1ccc(C(=O)NCC(c2cccs2)N(C)C)cc1S(=O)(=O)N1CCOCC1 (configuration not stated),inactive

row,SMILES,Potency
1,Cc1ccccc1OCC(=O)Nc1ccc(N2CCN(C(=O)C(C)C)CC2)c(Cl)c1,inactive
2,COc1cc2c(cc1OC)CN(C(C)C(=O)Nc1cccc(S(=O)(=O)N3CCOCC3)c1)CC2 (configuration not stated),inactive
3,CCOCCc1nn2c(=O)cc(CSCC(=O)Nc3cccc(C)c3C)nc2s1,inactive
4,CC1(C)Cc2ccccc2/C(=C/C(=O)c2ccccc2)N1,inactive
5,CC(=O)Oc1ccc(-c2cccc(C(=O)N3CCCCC3)c2)cc1,inactive
6,Cc1ccc(NC(=O)COC(=O)CN2CCCCCC2=O)c(C)c1,inactive
7,C/C(=N\Nc1nc(Nc2ccccc2)nc(N2CCOCC2)n1)c1cccs1,inactive
8,CCCOc1ccc(C(=O)NCCc2ccccc2)cc1,447 nM (active)
9,COc1ccc2nc(NC3=NCN(CC4CCCO4)CN3)nc(C)c2c1 (configuration not stated),inactive
10,Cc1cc(NC(=O)CSc2nc3c(cc2C#N)CCCCC3)no1,1410 nM (active)
11,CC1CCCCC1NC(=O)COC(=O)Cc1ccc(Cl)cc1 (configuration not stated),inactive
12,CNS(=O)(=O)c1ccc(NC(=O)Nc2ccc3c(c2)OCO3)cc1,2510 nM (active)
13,COc1ccccc1-c1sc2ccccc2c1-c1ccc(C(C)=O)cc1,inactive
14,Cc1ccc(S(=O)(=O)N(NC2=NS(=O)(=O)c3ccccc32)C(=O)c2ccccc2)cc1,inactive
15,O=C(Nn1cnc2ccccc2c1=O)c1ccccc1,inactive
16,COc1ccccc1-c1nn(Cc2ccccc2)cc1C(=O)N1CCN(c2ncccn2)CC1,inactive
17,CC(C)n1ncc2c(C(=O)NCc3ccccc3CN(C)C)cc(C3CC3)nc21,inactive
18,CN(CC(=O)Nc1cccc(F)c1)C(=O)CC1CCCC1,inactive
19,COc1ccc(C2=NN(C(=O)CSc3nnnn3C)C(c3ccco3)C2)cc1 (configuration not stated),inactive
20,Cc1nc(C)c(-c2csc(NCCc3ccccc3)n2)s1,inactive
21,O=C(Nc1ccccc1Cl)O/N=C(/c1ccccc1)c1ccccn1,inactive
22,O=C(CSc1nnnn1C1CCCC1)N1CCCCC1,3550 nM (active)

row,SMILES,Potency
1,O=C(N/N=C/c1ccc2c(c1)OCO2)C(=O)N1CCCC1,inactive
2,CCCCSc1nnc(-c2ccc(C)cc2)o1,794 nM (active)
3,CCCCSc1nnc(-c2ccc(NC(=O)CC)cc2)n1C,inactive
4,Cc1ccc(-n2c(C)cc(C(=O)CSc3nnc4ccccn34)c2C)cc1,891 nM (active)
5,CN(CC(=O)Nc1c(Cl)cccc1Cl)C(=O)CC1OC(=O)c2ccccc21 (configuration not stated),inactive
6,CN(C)c1ccc(-c2nnc(-c3cccnc3)o2)cc1,1120 nM (active)
7,Cc1ccccc1OCCC(=O)OCC(=O)NCCc1ccc(S(N)(=O)=O)cc1,inactive
8,COc1cccc(COc2ccc(N(C)S(=O)(=O)c3ccccc3)cc2)c1,inactive
9,CC[C@@H]1Cc2cc(O)ccc2C2=C1c1ccc(O)cc1C[C@H]2CC,inactive
10,O=C(Nc1ccccc1)N1CCC(C(=O)N2CCN(Cc3ccccc3)CC2)CC1,inactive
11,NS(=O)(=O)c1ccccc1NC(=O)c1c(O)c2ccccc2[nH]c1=O,562 nM (active)
12,O=C1C=C(c2cccc(Cl)c2O)C[C@@H](c2ccc(F)cc2)C1,inactive
13,Cc1cccc(NC(=O)/C=C/c2ccc3c(c2)OCO3)n1,1410 nM (active)
14,Cc1ccc(/C=C/C(=O)OCC(=O)NCc2ccc(Cl)cc2)o1,inactive
15,CCCC(NCC(=O)Nc1ccccc1C(=O)NC1CC1)c1ccccc1 (configuration not stated),inactive
16,Cc1cccc(-n2cnc(C(=O)NNC(=S)Nc3ccccc3)c2)n1,inactive
17,NC(=O)c1cc2ccccc2o/c1=N/NC(=O)c1cccc(F)c1,inactive
18,COc1ccc(C(=O)/C=C/c2ccc(OC3CSC3)cc2)cc1,inactive
19,CCCn1c(NC(=O)C23CC4CC(CC(O)(C4)C2)C3)nc2ccccc21,inactive
20,COc1cc(C(=O)NCC(c2ccco2)N2CCCC2)ccc1OCc1ccccc1 (configuration not stated),inactive
21,Cc1ccc(-c2noc(CC(c3ccccc3)c3ccccc3)n2)cc1,inactive
22,Cc1cc(Cl)ccc1OCc1nc(-c2ccncc2)no1,2820 nM (active)

row,SMILES,Potency
1,Cc1cccc(NC(=O)c2ccccc2NC(=O)C(C)(C)C)n1,inactive
2,COc1ccc(-c2cc(C(=O)NCCCN3CCCC3=O)c3ccccc3n2)cc1OC,inactive
3,COc1nc(-c2ccc(Cl)cc2)ccc1-c1noc(-c2cccs2)n1,inactive
4,COc1ccc(NC(=O)CSc2nc3ccccc3c(=O)n2C)cc1,inactive
5,O=C(Nc1ccc(NC(=O)c2cccs2)cn1)c1ccco1,316 nM (active)
6,O=C(NCc1cccnc1)c1nc(-c2cccs2)no1,inactive
7,CC(=O)c1sc(NC(=O)C2=NN(c3ccccc3)C(=O)CC2)nc1C,inactive
8,Cc1ccc(OCC(=O)N2CCN(S(=O)(=O)c3ccc(Cl)s3)CC2)cc1C,inactive
9,O=C(COC(=O)c1ccc(N2CCCC2=O)cc1)c1ccc(OC(F)F)cc1,inactive
10,Cc1ccnc(NC(=O)CCCOc2ccccc2)c1,inactive
11,CCc1noc(C)c1C(=O)N1CCN(S(=O)(=O)c2cccc(C(F)(F)F)c2)CC1,inactive
12,CC1CCCC(NC(=O)c2cc(S(=O)(=O)N3CCCCC3)ccc2Cl)C1C (configuration not stated),inactive
13,O=C(/C=C/c1ccc(Cl)cc1)Nc1ccc(S(=O)(=O)Nc2ncccn2)cc1,inactive
14,Cc1sc2ncnc(SCC(=O)Nc3ccc(CN4CCCC4)cc3)c2c1C,inactive
15,Cc1cccc(NC(=O)CSCC(=O)Nc2nnc(C3CC3)s2)c1,inactive
16,CCCC(=O)Nc1nc2ccc(NC(=O)c3c(F)c(F)c(OC)c(F)c3F)cc2s1,inactive
17,Cc1ccc(Cc2nc(-c3cccc(C)c3)no2)cc1,2820 nM (active)
18,COc1ccc(OCC(=O)Nc2nnc(-c3ccco3)s2)cc1,inactive
19,Nc1ccn(CC(=O)N2CCN(c3ccccn3)CC2)c(=O)n1,inactive
20,CCc1cccc(NC(=O)COC(=O)c2cc(=O)c3ccccc3o2)c1,inactive
21,Cc1ccc(-c2nc3c(cnn3-c3ccccc3)c(=O)o2)cc1,inactive
22,O=C(NCc1ccc2c(c1)OCO2)c1ccc(Cl)s1,inactive

row,SMILES,Potency
1,CCOC(=O)c1cn[nH]c1NC(=S)Nc1ccccc1,2820 nM (active)
2,CCC(=O)N(CCc1ccccc1)Cc1cc2cc(C)ccc2[nH]c1=O,inactive
3,CC1CCN(C(=O)COC(=O)c2cc(=O)[nH]c3ccccc23)CC1,3550 nM (active)
4,COc1ccc(-c2cc(C(=O)NCCCN3CCOCC3)no2)cc1,inactive
5,COc1cc2c(cc1OC)/C(=C/C(=O)c1ccc(NC(C)=O)cc1)NCC2,inactive
6,Cc1cccc(OCC(=O)NCC(=O)N/N=C/c2ccc(N(C)C)cc2)c1,inactive
7,Cc1ccc(C(CC(=O)O)NC(=O)c2ccc(S(=O)(=O)N3CCCC3)cc2)cc1 (configuration not stated),inactive
8,COc1cccc(C(=O)NCCSc2ccc(Br)cc2)c1,inactive
9,COc1cccc(/C=C/c2ccc3ccccc3n2)c1OC(C)=O,1000 nM (active)
10,C=CCC1(CC=C)CCCN1C(=O)c1cc(COc2ccc(-n3cncn3)cc2)on1,inactive
11,Cc1cc([N+](=O)[O-])ccc1NC(=O)C1CCCO1 (configuration not stated),inactive
12,COc1ccc(Cl)cc1NC(=O)CN(C)C(=O)c1ccc2n[nH]nc2c1,inactive
13,CC(=O)c1cccc(NC(=O)C2COc3ccccc3O2)c1 (configuration not stated),inactive
14,Cc1nc(N2CCCCC2)sc1C=O,inactive
15,O=C(O)c1ccc(N/N=C/c2cn(-c3ccccc3)nc2-c2cccs2)cc1,1260 nM (active)
16,CC1CCCC(NC(=O)c2cc(-c3ccncc3)nc3ccccc23)C1C (configuration not stated),inactive
17,CCOC(=O)c1cc2ccccc2n1CC(=O)c1ccccc1,inactive
18,Cc1ccc(OCCCC(=O)Nc2ccc3c(c2)OCCO3)cc1,inactive
19,Cc1ccc(CN2CC(C(=O)NNC(=O)Cn3ccc(C(F)(F)F)n3)CC2=O)cc1 (configuration not stated),inactive
